Tests used:
Assay in all cases: DAPPL (digital affinity profiling via proximity ligation, sequencing); 10 mM Tris-HCl pH 7.5, 50 mM NaCl, 1 mM DTT, 4% glycerol, room temperature, 30 min; GST-TFs on glutathione beads, 16-mer random dsDNA library, 0.1% formaldehyde crosslink after washing; high values mean tight binding
[1] = target: T1, FLI1 (Homo sapiens, UniProt Q01543 1-452); settings: protein: recombinant; tags: N-terminal GST; dsDNA, one strand shown
T1 sequence: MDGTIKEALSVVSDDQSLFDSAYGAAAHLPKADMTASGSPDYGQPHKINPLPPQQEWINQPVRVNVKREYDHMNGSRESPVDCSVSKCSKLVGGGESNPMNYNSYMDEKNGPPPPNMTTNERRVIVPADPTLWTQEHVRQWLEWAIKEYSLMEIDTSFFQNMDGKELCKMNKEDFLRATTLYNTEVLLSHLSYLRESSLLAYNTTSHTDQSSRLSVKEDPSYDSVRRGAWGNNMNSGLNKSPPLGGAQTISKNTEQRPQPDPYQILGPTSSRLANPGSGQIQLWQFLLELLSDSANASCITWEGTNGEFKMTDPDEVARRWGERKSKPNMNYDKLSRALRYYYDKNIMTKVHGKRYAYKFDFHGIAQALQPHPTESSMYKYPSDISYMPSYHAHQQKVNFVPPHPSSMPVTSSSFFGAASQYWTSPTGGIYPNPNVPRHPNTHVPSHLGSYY
How it was run: (§1)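 GST fusions of human transcription factors were expressed in yeast and captured with glutathione beads. Once given DNA barcodes and pooled alongside a tag-only sample, they were incubated for 30 min at room temperature with 200 nmole of a random double-stranded 16-mer DNA library in Tris/NaCl/DTT/glycerol buffer, then washed, crosslinked (0.1% formaldehyde), proximity-ligated, PCR-amplified and sequenced on an Illumina NextSeq500. The binding signal of each hexamer is its read frequency for a factor divided by its frequency for the tag-only sample.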

[2] = target: T2, ELK1 (Homo sapiens, UniProt P19419 1-428); settings: protein: recombinant; tags: N-terminal GST; dsDNA, one strand shown
T2 sequence: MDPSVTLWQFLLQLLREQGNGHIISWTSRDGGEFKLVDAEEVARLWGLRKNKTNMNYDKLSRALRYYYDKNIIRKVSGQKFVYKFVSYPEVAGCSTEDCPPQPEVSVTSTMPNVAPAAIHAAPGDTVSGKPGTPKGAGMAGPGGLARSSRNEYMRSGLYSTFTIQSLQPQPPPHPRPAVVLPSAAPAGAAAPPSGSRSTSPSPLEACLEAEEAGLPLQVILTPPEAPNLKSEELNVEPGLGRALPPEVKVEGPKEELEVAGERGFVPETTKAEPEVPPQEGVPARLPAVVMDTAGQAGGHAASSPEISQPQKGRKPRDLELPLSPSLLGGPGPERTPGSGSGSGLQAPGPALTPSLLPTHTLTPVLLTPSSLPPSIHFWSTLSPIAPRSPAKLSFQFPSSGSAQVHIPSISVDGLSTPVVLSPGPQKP
How it was run: as §1

[3] = target: T3, GABPA (Homo sapiens, UniProt Q06546 1-454); settings: protein: recombinant; tags: N-terminal GST; dsDNA, one strand shown
T3 sequence: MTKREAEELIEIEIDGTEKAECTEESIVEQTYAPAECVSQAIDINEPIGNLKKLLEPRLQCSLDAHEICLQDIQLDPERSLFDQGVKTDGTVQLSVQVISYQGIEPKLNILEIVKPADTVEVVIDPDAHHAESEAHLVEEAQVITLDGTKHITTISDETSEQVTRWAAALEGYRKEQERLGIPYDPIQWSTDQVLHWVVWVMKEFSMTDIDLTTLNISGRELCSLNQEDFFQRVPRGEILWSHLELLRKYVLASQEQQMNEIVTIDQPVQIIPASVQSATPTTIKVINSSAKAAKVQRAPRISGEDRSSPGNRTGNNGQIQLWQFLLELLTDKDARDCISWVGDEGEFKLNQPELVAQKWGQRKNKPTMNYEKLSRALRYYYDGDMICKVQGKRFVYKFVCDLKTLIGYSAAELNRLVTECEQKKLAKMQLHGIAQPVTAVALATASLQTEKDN
How it was run: as §1

[4] = target: T4, ERG (Homo sapiens, UniProt P11308 1-479); settings: protein: recombinant; tags: N-terminal GST; dsDNA, one strand shown
T4 sequence: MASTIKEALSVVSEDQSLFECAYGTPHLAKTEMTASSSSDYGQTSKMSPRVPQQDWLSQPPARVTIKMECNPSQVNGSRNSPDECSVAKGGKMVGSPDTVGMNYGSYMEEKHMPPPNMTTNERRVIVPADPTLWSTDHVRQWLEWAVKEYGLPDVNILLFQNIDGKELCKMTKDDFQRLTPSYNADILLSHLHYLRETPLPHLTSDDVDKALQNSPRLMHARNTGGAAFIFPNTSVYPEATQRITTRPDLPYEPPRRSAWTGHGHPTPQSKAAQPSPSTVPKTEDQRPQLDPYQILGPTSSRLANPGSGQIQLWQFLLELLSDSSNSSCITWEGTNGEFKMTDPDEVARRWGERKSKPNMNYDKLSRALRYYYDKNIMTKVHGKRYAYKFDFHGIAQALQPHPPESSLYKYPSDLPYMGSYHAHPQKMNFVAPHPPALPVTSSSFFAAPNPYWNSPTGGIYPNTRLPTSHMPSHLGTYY
How it was run: as §1

[5] = target: ELF1 (Homo sapiens, UniProt P32519 1-619); settings: protein: recombinant; tags: N-terminal GST; dsDNA, one strand shown
How it was run: as §1

[6] = target: T5, EHF (Homo sapiens, UniProt Q9NZC4 1-300); settings: protein: recombinant; tags: N-terminal GST; dsDNA, one strand shown
T5 sequence: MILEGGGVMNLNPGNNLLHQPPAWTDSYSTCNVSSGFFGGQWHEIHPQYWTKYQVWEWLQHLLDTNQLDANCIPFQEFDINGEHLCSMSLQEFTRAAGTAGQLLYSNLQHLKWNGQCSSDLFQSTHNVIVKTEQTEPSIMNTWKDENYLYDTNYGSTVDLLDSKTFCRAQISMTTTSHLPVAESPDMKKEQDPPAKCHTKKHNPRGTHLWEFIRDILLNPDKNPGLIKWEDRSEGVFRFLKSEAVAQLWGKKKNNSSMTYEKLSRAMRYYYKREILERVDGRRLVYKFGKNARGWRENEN
How it was run: as §1

[7] = target: SPI1 (Homo sapiens, UniProt P17947 1-270); settings: protein: recombinant; tags: N-terminal GST; dsDNA, one strand shown
How it was run: as §1

[8] = target: SPIB (Homo sapiens, UniProt Q01892 1-262); settings: protein: recombinant; tags: N-terminal GST; dsDNA, one strand shown
How it was run: as §1

[9] = target: T6, ELK3 (Homo sapiens, UniProt P41970 1-407); settings: protein: recombinant; tags: N-terminal GST; dsDNA, one strand shown
T6 sequence: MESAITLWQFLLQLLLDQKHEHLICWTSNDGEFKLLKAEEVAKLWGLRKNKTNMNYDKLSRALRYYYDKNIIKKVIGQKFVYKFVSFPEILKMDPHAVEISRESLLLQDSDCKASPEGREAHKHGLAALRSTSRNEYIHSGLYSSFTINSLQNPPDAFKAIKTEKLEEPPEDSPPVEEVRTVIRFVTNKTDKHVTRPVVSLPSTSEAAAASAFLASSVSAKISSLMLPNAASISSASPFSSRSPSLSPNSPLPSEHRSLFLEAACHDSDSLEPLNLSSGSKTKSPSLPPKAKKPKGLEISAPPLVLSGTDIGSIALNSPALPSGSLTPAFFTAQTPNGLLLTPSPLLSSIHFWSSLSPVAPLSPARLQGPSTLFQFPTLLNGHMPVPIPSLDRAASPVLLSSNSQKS
How it was run: as §1

[10] = target: T7, FEV (Homo sapiens, UniProt Q99581 1-238); settings: protein: recombinant; tags: N-terminal GST; dsDNA, one strand shown
T7 sequence: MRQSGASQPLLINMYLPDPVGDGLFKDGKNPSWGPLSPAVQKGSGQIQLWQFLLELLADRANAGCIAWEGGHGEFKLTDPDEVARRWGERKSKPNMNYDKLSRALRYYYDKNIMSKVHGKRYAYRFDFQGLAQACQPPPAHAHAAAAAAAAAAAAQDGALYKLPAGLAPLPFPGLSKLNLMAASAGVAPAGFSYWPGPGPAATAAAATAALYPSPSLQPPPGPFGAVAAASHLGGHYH
How it was run: as §1

[11] = target: ETV5 (Homo sapiens, UniProt P41161 1-510); settings: protein: recombinant; tags: N-terminal GST; dsDNA, one strand shown
How it was run: as §1

[12] = target: HSF1 (Homo sapiens, UniProt Q00613 1-529); settings: protein: recombinant; tags: N-terminal GST; chain copies: 3; dsDNA, one strand shown
How it was run: as §1

[13] = target: T8, SPIC (Homo sapiens, UniProt Q8N5J4 1-248); settings: protein: recombinant; tags: N-terminal GST; dsDNA, one strand shown
T8 sequence: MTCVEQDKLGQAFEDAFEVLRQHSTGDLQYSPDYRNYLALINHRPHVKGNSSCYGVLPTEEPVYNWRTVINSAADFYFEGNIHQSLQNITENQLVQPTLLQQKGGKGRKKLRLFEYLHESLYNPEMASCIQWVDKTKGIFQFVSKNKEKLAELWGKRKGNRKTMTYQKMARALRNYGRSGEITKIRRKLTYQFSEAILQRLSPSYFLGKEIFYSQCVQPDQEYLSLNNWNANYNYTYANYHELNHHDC
How it was run: as §1

[14] = target: ELF4 (Homo sapiens, UniProt Q99607 1-663); settings: protein: recombinant; tags: N-terminal GST; dsDNA, one strand shown
How it was run: as §1

[15] = target: T9, ELK4 (Homo sapiens, UniProt P28324-2 1-405); settings: protein: recombinant; tags: N-terminal GST; dsDNA, one strand shown
T9 sequence: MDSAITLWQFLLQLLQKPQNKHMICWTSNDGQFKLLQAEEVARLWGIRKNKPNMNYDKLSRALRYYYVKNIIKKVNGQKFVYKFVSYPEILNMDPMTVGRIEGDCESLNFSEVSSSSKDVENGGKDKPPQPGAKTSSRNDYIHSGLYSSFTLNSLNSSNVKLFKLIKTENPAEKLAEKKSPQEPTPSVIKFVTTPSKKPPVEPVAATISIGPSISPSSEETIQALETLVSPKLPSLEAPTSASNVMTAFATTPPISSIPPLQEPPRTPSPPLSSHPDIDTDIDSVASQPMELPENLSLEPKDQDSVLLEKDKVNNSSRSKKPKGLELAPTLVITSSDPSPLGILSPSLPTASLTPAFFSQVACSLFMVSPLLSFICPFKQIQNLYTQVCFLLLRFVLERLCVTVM
How it was run: as §1

[16] = target: T10, ETV2 (Homo sapiens, UniProt O00321 1-342); settings: protein: recombinant; tags: N-terminal GST; dsDNA, one strand shown
T10 sequence: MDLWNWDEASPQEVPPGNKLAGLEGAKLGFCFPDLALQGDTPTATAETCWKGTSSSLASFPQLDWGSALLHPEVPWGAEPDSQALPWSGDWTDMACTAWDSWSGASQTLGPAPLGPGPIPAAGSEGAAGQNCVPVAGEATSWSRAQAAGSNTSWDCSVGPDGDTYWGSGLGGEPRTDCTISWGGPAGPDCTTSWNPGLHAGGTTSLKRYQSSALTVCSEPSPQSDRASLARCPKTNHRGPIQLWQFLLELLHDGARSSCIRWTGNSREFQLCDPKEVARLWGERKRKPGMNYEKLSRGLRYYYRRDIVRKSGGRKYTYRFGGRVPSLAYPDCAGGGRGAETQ
How it was run: as §1

[17] = target: T11, ELF3 (Homo sapiens, UniProt P78545 1-371); settings: protein: recombinant; tags: N-terminal GST; dsDNA, one strand shown
T11 sequence: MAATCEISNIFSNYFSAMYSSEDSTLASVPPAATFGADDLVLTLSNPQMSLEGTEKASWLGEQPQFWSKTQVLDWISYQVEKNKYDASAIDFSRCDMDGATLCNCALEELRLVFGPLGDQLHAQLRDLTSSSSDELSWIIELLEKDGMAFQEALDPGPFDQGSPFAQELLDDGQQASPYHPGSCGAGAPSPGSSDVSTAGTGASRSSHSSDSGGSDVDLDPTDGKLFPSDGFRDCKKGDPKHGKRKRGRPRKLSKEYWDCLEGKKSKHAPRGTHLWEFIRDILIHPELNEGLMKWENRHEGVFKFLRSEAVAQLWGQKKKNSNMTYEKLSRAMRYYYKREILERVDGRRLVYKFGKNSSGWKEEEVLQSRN
How it was run: as §1

[18] = target: CRX (Homo sapiens, UniProt O43186 1-299); settings: protein: recombinant; tags: N-terminal GST; dsDNA, one strand shown
How it was run: as §1

[19] = target: ETV1 (Homo sapiens, UniProt P50549 1-477); settings: protein: recombinant; tags: N-terminal GST; dsDNA, one strand shown
How it was run: as §1

Sequence of ETV1 (P50549 whole entry): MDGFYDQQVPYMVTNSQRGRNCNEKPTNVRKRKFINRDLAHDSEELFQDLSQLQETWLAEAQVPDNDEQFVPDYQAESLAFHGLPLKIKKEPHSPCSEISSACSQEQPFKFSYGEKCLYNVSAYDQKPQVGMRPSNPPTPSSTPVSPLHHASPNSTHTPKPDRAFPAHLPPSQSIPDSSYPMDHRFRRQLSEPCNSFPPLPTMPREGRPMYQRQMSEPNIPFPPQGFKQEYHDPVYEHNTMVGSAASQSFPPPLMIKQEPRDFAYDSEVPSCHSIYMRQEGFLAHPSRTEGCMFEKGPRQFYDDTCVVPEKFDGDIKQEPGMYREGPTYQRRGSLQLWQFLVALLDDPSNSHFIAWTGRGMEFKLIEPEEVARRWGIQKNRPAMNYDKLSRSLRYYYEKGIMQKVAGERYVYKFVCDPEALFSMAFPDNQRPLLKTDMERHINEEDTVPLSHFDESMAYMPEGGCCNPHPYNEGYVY
Sequence of HSF1 (Q00613 whole entry): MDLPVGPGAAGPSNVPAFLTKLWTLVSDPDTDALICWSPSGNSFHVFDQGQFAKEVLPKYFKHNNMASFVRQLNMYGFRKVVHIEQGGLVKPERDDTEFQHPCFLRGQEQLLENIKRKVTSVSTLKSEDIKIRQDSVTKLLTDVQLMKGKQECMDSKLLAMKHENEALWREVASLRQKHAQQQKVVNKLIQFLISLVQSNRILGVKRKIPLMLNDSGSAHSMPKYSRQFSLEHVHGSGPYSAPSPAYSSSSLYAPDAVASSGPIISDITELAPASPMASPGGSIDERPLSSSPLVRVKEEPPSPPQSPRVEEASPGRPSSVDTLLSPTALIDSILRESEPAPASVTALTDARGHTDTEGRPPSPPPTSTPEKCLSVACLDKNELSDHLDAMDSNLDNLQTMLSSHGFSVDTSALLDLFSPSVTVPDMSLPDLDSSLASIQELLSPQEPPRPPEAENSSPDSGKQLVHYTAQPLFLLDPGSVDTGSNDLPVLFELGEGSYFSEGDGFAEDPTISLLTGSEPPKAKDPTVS
Sequence of ELF1 (P32519 whole entry): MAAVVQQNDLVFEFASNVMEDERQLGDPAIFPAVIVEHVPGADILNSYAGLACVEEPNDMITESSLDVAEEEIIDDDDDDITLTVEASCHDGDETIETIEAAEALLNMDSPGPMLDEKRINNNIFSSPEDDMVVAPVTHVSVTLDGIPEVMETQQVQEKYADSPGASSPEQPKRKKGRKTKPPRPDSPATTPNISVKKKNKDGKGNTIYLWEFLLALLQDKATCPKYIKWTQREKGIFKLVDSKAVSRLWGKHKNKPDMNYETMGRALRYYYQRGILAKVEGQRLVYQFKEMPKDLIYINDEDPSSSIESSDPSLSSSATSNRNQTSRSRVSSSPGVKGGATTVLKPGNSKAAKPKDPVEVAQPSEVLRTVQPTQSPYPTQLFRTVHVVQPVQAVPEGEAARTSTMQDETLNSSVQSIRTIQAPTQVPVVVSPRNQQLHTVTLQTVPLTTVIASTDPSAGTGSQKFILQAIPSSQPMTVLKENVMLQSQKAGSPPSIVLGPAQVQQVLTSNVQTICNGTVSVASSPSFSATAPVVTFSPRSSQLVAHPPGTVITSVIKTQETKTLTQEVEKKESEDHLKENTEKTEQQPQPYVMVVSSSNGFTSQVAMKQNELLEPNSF
Sequence of CRX (O43186 whole entry): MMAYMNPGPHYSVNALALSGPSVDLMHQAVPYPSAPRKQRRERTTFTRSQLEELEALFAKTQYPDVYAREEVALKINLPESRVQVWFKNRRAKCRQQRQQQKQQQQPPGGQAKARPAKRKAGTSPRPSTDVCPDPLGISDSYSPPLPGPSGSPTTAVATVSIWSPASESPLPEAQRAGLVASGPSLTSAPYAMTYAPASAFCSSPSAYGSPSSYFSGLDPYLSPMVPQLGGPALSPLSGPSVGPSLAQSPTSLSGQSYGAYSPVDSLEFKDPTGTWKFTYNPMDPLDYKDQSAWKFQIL
Sequence of ELF4 (Q99607 whole entry): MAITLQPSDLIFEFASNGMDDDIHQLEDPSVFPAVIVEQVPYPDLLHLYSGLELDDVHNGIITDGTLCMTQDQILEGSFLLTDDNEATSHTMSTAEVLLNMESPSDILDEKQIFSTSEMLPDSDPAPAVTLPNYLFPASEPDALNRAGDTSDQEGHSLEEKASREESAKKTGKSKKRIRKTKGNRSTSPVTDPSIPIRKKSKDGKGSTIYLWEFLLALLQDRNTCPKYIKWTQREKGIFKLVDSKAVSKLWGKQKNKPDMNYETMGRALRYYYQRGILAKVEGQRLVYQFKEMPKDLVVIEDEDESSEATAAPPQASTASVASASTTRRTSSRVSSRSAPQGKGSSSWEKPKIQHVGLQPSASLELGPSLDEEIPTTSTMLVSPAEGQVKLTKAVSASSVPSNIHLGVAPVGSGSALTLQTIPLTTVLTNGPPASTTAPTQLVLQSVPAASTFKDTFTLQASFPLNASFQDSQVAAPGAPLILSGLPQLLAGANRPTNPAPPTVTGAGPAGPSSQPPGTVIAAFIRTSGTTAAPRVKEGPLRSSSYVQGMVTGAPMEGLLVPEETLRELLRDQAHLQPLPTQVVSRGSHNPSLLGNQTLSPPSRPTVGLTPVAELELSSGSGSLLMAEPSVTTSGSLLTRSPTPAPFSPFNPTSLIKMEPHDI
Sequence of SPIB (Q01892 whole entry): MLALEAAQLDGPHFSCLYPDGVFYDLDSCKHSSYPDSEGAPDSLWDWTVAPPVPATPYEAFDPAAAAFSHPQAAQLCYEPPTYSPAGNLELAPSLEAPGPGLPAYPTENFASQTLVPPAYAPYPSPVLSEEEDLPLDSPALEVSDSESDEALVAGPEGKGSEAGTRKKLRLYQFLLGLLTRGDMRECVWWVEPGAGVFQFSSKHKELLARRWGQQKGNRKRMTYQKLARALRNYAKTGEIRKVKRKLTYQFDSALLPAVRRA
Sequence of ETV5 (P41161 whole entry): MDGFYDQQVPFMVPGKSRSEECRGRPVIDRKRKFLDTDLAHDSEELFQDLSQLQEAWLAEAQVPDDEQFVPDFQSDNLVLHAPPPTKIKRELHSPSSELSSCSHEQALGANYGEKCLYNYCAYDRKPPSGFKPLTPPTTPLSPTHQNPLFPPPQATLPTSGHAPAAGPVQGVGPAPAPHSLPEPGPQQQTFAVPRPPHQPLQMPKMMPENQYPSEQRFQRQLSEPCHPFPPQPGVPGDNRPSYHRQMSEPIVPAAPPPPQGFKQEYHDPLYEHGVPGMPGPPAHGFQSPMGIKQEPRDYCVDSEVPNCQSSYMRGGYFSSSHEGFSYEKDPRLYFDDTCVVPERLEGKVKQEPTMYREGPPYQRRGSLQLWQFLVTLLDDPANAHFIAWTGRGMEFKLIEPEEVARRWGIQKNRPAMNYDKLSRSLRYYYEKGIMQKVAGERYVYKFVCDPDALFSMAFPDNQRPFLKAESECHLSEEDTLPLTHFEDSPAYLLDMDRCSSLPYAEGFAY

## CTGGTA
[1]
  binding signal: 1.3 fold enrichment (6-mer frequency, TF over GST control)
[2]
  binding signal: 1.34 fold enrichment (6-mer frequency, TF over GST control)
[3]
  binding signal: 1.29 fold enrichment (6-mer frequency, TF over GST control)
[4]
  binding signal: 1.4 fold enrichment (6-mer frequency, TF over GST control)
[5]
  binding signal: 1.38 fold enrichment (6-mer frequency, TF over GST control)
[6]
  binding signal: 1.4 fold enrichment (6-mer frequency, TF over GST control)
[7]
  binding signal: 1.33 fold enrichment (6-mer frequency, TF over GST control)
[8]
  binding signal: 1.4 fold enrichment (6-mer frequency, TF over GST control)
[9]
  binding signal: 1.35 fold enrichment (6-mer frequency, TF over GST control)
[10]
  binding signal: 1.23 fold enrichment (6-mer frequency, TF over GST control)
[11]
  binding signal: 1.25 fold enrichment (6-mer frequency, TF over GST control)
[12]
  binding signal: 1.75 fold enrichment (6-mer frequency, TF over GST control)
[13]
  binding signal: 1.28 fold enrichment (6-mer frequency, TF over GST control)
[14]
  binding signal: 1.4 fold enrichment (6-mer frequency, TF over GST control)
[15]
  binding signal: 1.29 fold enrichment (6-mer frequency, TF over GST control)
[16]
  binding signal: 1.41 fold enrichment (6-mer frequency, TF over GST control)
[17]
  binding signal: 1.2 fold enrichment (6-mer frequency, TF over GST control)
[18]
  binding signal: 1.38 fold enrichment (6-mer frequency, TF over GST control)
[19]
  binding signal: 1.24 fold enrichment (6-mer frequency, TF over GST control)

Source: article PMC7862700, “An all-to-all approach to the identification of sequence-specific readers for epigenetic DNA modifications on cytosine”
